Measured values from PubChem BioAssay (NCATS).
Results filed as inconclusive are left out. The source made the active and inactive calls. The call rests on the fitted dose curve; in most records, active means well fitted curve in the direction sought with a large enough effect; inconclusive means small, poorly fitted or top-dose-only effect, or another doubt; inactive means no such curve, though single readings can be large; an effect the other way counts as inactive or inconclusive.

Columns and labels:
[1] = HEK293 18hr Apoptosis Induction qHTS against the NCATS CANVASS Library (AID 1347357)
Outline: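 HEK293 cells (500 per well, DMEM with 10% FBS) were treated with natural products, incubated 18 hours at 37 degrees C, then caspase-3/7 activity was read by Caspase-Glo luminescence after 15 min at room temperature.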

[2] = HPAF-II 12hr Apoptosis Induction qHTS against the NCATS CANVASS Library (AID 1347358)
Outline: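 Cells plated at 500 per well are dosed with compound and incubated 12 hours at 37 degrees C. Caspase-Glo 3/7 reagent is added and, after 15 min at room temperature, luminescence proportional to caspase activity is measured.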

[3] = HEK293 24hr Apoptosis Induction qHTS against the NCATS CANVASS Library (AID 1347359)
Outline: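 HEK293 cells, 500 per well, exposed to an 11-point compound series for 24 hours at 37 degrees C. Caspase 3/7 activity read by Caspase-Glo luminescence (DEVD substrate) after 15 min at room temperature.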

[4] = HPAF-II 18hr Apoptosis Induction qHTS against the NCATS CANVASS Library (AID 1347360)
Outline: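 HPAF-II cells (500/well, DMEM + 10% FBS) were exposed to compounds for 18 hours at 37 degrees C. Caspase-3/7 activity was then read by Caspase-Glo 3/7 luminescence after 15 min at room temperature.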

[5] = HEK293 12hr Apoptosis Induction qHTS against the NCATS CANVASS Library (AID 1347361)
Outline: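 Read-out: Caspase-Glo 3/7 luminescence (DEVD substrate), 15 min RT. Preceded by 12 h compound exposure of HEK293, 500 cells/well, 11-pt qHTS titration; doxorubicin titration as control.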

[6] = test system: NAD(P)H diaphorase (Clostridium kluyveri); experiment: Diaphorse counterscreen qHTS: Assay Interference Panel against the NCATS CANVASS Library (AID 1347362)
Outline: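 Clostridium kluyveri diaphorase in PBS + 0.01% Tween-20 preincubated 15 min with compounds. Resazurin and NADH then added for 5 min at room temperature in the dark; resorufin fluorescence read (ex 525, em 598).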

[7] = molecular target: Luciferin 4-monooxygenase (Photinus pyralis) (UniProt P08659); experiment: Firefly luciferase counterscreen qHTS: Assay Interference Panel against the NCATS CANVASS Library (AID 1347363)
Outline: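 Purified P. pyralis luciferase (0.04 ug/mL, 4x reagent) added to Tris-acetate buffer with 0.013 mM D-luciferin, 0.013 mM ATP and 13.3 mM Mg-acetate; compounds preincubated 15 min, then luminescence read after 5 min, RT.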

[8] = KB-3-1 Cancer Cell Toxicity qHTS against the NCATS CANVASS Library (AID 1347366)
Outline: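 KB-3-1 cells (500 cells/well) in DMEM + 10% FBS were treated with compounds for 72 hr at 37C, 5% CO2. Viability was read as CellTiter-Glo luminescence after 10 minutes at room temperature.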

[9] = qHTS for ATAD5 Agonist screened against the NCATS CANVASS Library (AID 1347367)
Outline: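 HEK293T cells stably carrying an ATAD5-controlled luciferase reporter (2000 cells/well) attached for 5 hr, then received compounds in an 11-point series for 16hr at 37C. Luminescence was read after a 30 min room-temperature reagent step.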

[10] = G06 Cancer Cell Toxicity qHTS against the NCATS CANVASS Library (AID 1347368)
Outline: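 Cells were plated at 500 per well, then compounds were added over an 11-point range. After 72 hr at 37C, CellTiterGlo was added and luminescence measured as ATP content.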

[11] = qHTS for ATAD5 Antagonist screened against the NCATS CANVASS Library (AID 1347370)
Outline: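 Compounds (11-point) co-dosed with 10 µM 5-FUrd for 16 h at 37 °C onto HEK293T-ATAD5 luciferase reporter cells. Viability measured by CellTiter-Fluor fluorescence, then ATAD5 reporter signal by luminescence.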

[12] = J3T Cancer Cell Toxicity qHTS against the NCATS CANVASS Library (AID 1347371); conditions: J3T dog glioma viability, ATP luminescence, 72 h; at 91.4 µM (top of the series)
Outline: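 Luminescence from CellTiterGlo, reporting cellular ATP, serves as the viability measure after 72 hr compound treatment of J3T canine glioma cells seeded at 500 cells/well.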

[13] = molecular target: Nuclear receptor subfamily 1 group I member 3 (Homo sapiens) (UniProt Q14994); experiment: qHTS for Constitutive Androstane Receptor (CAR) Antagonist screened against the NCATS CANVASS Library (AID 1347372)
Outline: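 Luminescence readout (ONE-Glo, 30 min RT) of CYP2B6-2.2kb reporter in HepG2-hCAR cells after 24hr, 37C treatment with compound against 50 nM CITCO; CellTiter-Fluor viability read beforehand.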

[14] = molecular target: Nuclear receptor subfamily 1 group I member 3 (Homo sapiens) (UniProt Q14994); experiment: qHTS for Constitutive Androstane Receptor (CAR) Agonist screened against the NCATS CANVASS Library (AID 1347373)
Outline: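 Cells were plated and allowed to attach for 4hr, then dosed with compound in an 11-point series alongside 1.5uM PK11195. After 24hr at 37C, viability was measured fluorometrically and CAR-driven CYP2B6 reporter luminescence was recorded.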

[15] = 10-beta competent E. coli microbial cell viability qHTS against the NCATS CANVASS Library (AID 1347376)
Outline: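 Bacterial suspension diluted to 0.2 OD was dosed with compounds, 11-point series, then held overnight at 37C. BacTiter-Glo reagent was added, and after 20 min at room temperature ATP-dependent luminescence was measured.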

[16] = DH5-alpha competent E. coli microbial cell viability qHTS against the NCATS CANVASS Library (AID 1347377)
Outline: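 Bacteria were dispensed at 0.2 OD, then compounds were pin-transferred. Plates were incubated overnight at 37C, after which BacTiter-Glo was added and luminescence measured 20 min later.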

[17] = qHTS for H2AX Agonists against the NCATS CANVASS Library (AID 1347378)
Outline: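 CHO-K1 cells were plated overnight at 37C, then exposed to compounds (concentration series, 0.76% DMSO final) for 3 hr at 37C. Lysates received Eu-cryptate anti-pH2AX (S139) and d2 anti-H2AX antibodies; after 24 hr at room temperature, TR-FRET 665/620 nm ratio was read.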

[18] = qHTS for Inflammasome Signaling Inhibitors: IL-1-beta AlphaLISA screen against the NCATS CANVASS Library (AID 1347379); conditions: THP-1 LPS/ATP, IL-1B AlphaLISA secretion, 16 h; at 114 µM (top of the series)
Outline: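 Secreted IL-1B from human THP-1 cells quantified by AlphaLISA 16 hr after compound addition (final up to 57.5 uM). A 1 hr compound pretreatment preceded inflammasome activation with 250 ng/mL LPS plus 1.25 mM ATP (final).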

[19] = qHTS for Antimalaria activity screened against the NCATS CANVASS Library (AID 1347380)
Outline: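 Compounds are titrated over 11 concentrations onto Dd2 parasite cultures (0.3% parasitemia, 2.5% hematocrit). Growth over 72 h at 37C in low oxygen is measured as SYBR Green DNA fluorescence after lysis.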

[20] = Inflammasome Signaling qHTS Counterscreen: IL-1-beta AlphaLISA counterscreen against the NCATS CANVASS Library (AID 1347381)
Outline: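 Purified IL-1-beta (4 pg/well) + compound, 11-pt conc. series; acceptor beads 6 ug/mL + biotin-Ab 0.6 nM final, 1 h RT; SA-donor 24 ug/ml final, 30 min dark RT; read ex 680/em 615.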

Measured: outcome

Nuclear receptor subfamily 1 group I member 3 (Homo sapiens), sequence (Q14994 whole entry, looked up): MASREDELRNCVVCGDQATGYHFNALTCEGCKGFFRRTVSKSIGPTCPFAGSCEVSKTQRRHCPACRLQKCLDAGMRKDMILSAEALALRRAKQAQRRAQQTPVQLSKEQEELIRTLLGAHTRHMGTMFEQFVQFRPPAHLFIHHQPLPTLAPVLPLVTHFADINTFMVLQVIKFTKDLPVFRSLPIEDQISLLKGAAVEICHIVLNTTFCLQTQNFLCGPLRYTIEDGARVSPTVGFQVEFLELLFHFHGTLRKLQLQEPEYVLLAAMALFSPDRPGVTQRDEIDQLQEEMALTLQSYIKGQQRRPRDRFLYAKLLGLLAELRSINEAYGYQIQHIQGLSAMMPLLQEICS
Luciferin 4-monooxygenase (Photinus pyralis), sequence (P08659 whole entry, looked up): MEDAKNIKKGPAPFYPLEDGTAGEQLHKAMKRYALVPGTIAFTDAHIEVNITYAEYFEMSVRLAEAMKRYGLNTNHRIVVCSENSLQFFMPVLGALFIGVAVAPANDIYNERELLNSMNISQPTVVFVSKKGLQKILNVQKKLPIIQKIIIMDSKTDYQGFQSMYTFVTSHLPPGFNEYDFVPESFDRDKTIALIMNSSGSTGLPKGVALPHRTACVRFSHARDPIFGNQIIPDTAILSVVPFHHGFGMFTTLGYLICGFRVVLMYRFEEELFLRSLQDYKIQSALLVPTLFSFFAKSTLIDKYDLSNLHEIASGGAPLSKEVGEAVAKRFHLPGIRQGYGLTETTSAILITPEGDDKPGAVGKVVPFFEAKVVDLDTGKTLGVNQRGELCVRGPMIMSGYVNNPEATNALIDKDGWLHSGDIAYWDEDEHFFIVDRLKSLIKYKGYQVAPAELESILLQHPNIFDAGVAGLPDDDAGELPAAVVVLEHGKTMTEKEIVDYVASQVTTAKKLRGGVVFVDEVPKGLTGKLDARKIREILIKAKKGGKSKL

NCCc1ccc(O)cc1
inactive: all assays above
